What is called inhibition is the change of the read-out against control, counted positive when it falls.

The whole screen tested about 65,000 compounds, of which about 95 (0.1%) were called active.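 How the source made its calls: active means inhibition above the screen-wide mean inhibition plus 3 SD (cut at about 21% in these data); inactive means the rest.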 This excerpt belongs to a sample that is enriched for actives.

From PubChem BioAssay AID524 (The Scripps Research Institute Molecular Screening Center, 2006) come the findings set out here.

For this assay, the target named is cAMP-dependent protein kinase catalytic subunit alpha (Homo sapiens) (UniProt P17612). The assay can be described thus: inhibitors of human PKA kinase activity, primary screen, biochemical, ATP-depletion luminescence, Kemptide substrate (AID 524). The note with it: PKA Kemptide phosphorylation, Kinase-Glo ATP luminescence; at 6 µM; active compounds read high. A general note: Kinase-Glo reads ATP consumption through a luciferase reaction.
On to `CC1(C)CC(=O)C(C=NCc2cccnc2)=C(O)C1`, for which the inhibition is 7% (inactive).

For the molecule `CCN(c1ccccc1)S(=O)(=O)c1ccc(N)cc1`, the inhibition was 9% (inactive).

As to `O=S(=O)(Nc1nccs1)c1ccc2c(c1)OCCO2`, the inhibition was 6.4% (inactive).

With `CCn1ncc(C2=NOC(C(=O)N3CCN(c4ccccc4)CC3)C2)c1C` (centres undefined), the inhibition is 11.5% (inactive).

Regarding `COc1cccc2cc(C(C)N(CCCN3CCOCC3)C(=O)Nc3ccc(Cl)cc3)oc12` (centres undefined), the inhibition was 0.5% (inactive).

As to `Cn1c(=O)[nH]c(=O)c2c1nc(CN1CCN(c3ccccc3F)CC1)n2CCc1ccccc1`, the inhibition is 1.4% (inactive).

Take `CCOC(=O)C(CC)Sc1ncnc2c1nnn2-c1ccc(F)cc1` (centres undefined): the inhibition was 11.3% (inactive).

On to `CCOC(=O)c1c(NC(=O)CSc2nnc(C)c(=O)[nH]2)sc2c1CCC2`, for which the inhibition was 0.8% (inactive).

Consider `Cn1c(=NC(=O)c2cnccn2)sc2ccccc21`, for which the inhibition was 5% (inactive).

As for `COc1cccc(-n2cc(C(=O)O)c3ccccc3c2=O)c1`, the inhibition was 12.3% (inactive).

In the case of `CCOc1ccccc1Nc1nnc(SCc2ccc(C(=O)OC)o2)s1`, the inhibition was 4.4% (inactive).

With `CN1C(=O)c2ccccc2C(C(=O)NCCCN2CCCC2)C1c1c[nH]c2ccccc12` (centres undefined), the inhibition was 2.4% (inactive).

On to `COc1ccc(C2/C(=C(/O)c3ccc(OC(C)C)cc3)C(=O)C(=O)N2CCCN2CCOCC2)cc1` (centres undefined), for which the inhibition was 3.6% (inactive).

Turning to `O=C(Nc1nc(-c2ccc3c(c2)OCO3)cs1)c1ccncc1`, the inhibition was -1.3% (inactive).

In the case of `C/C(=C\C(=O)c1ccc(Br)cc1)N1CCCCC1`, the inhibition is 0.7% (inactive).

For the molecule `Cc1nnc(SCC(=O)NCc2cccs2)[nH]c1=O`, the inhibition is 12.3% (inactive).

As for `O=S(=O)(c1cccc(S(=O)(=O)N2CCC(n3nnc4ccccc43)CC2)c1)N1CCCCC1`, the inhibition is 8.1% (inactive).

With `COc1ccc(C(c2nnnn2Cc2cccs2)N2CCN(c3ccccc3)CC2)cc1OC` (centres undefined), the inhibition is 7.6% (inactive).

As for `COc1cc(Cl)c(S(=O)(=O)n2cnc(C)c2)cc1Cl`, the inhibition was 4.9% (inactive).

With `NC(=O)CCCC1=NS(=O)(=O)c2ccccc2N1`, the inhibition is 5.7% (inactive).

In the case of `CN1C(=O)CC(N2CCN(c3ccccn3)CC2)C1=O` (centres undefined), the inhibition was 0.2% (inactive).

For `c1ccc(-c2oc3ncnc(N4CCOCC4)c3c2-c2ccccc2)cc1`, the inhibition was 7.5% (inactive).

Take `O=C(NCCCNCc1ccccc1)c1ccc(/C=N/O)nc1`: the inhibition was 9.9% (inactive).

Turning to `Cc1ccccc1-n1c(SCC(=O)NCc2cccs2)nnc1-c1ccncc1`, the inhibition is 11.7% (inactive).

As for `O=c1c2ccccc2nnn1CSc1nc2sc3c(c2c(=O)n1CC1CCCO1)CCC3` (centres undefined), the inhibition is 6.1% (inactive).

As for `Cc1cccc(-n2c(Cc3cc(=O)[nH]c(=O)[nH]3)nnc2SC(C)C)c1`, the inhibition was -8.8% (inactive).

Turning to `CC(=O)Cc1nsc(NC(=O)c2ccc(COc3ccc(C)cc3)o2)n1`, the inhibition is 11.4% (inactive).

Consider `O=C(Cn1c(=O)n(Cc2ccco2)c(=O)c2ccccc21)NCC1CCCO1` (centres undefined), for which the inhibition was 7.1% (inactive).

Regarding `O=C(CSc1nc2ncccc2[nH]1)Nc1ccc2c(c1)OCCO2`, the inhibition is -9.5% (inactive).

For the molecule `O=C(Nc1cnccn1)c1cccnc1`, the inhibition was 9% (inactive).

`O=C(Nc1cccnc1)c1noc2c1CCCCC2`: the inhibition is -2.8% (inactive).

In the case of `CC1=NC2(CCCc3c2no[n+]3[O-])N(O)C1(C)C` (centres undefined), the inhibition is -8% (inactive).

For `CCOc1ccccc1Oc1cn[nH]c1-c1ccc(OC)cc1O`, the inhibition was -1.5% (inactive).

On to `CC(C)(C)c1ccc(C(=O)CSc2ncn[nH]2)cc1`, for which the inhibition was 7.8% (inactive).

Consider `CCOC(=O)C1=C(C)NC(=O)N(C(C)=O)C1c1ccc(Cl)cc1` (centres undefined), for which the inhibition was 9.6% (inactive).

For `N#Cc1ccc(COC(=O)Cn2nnc(-c3ccccc3)n2)cc1`, the inhibition was 10.9% (inactive).

On to `CS(=O)(=O)N(CC(=O)N1CCOCC1)c1ccc2c3c(cccc13)CC2`, for which the inhibition was 10.1% (inactive).

As for `CC(=O)Nc1ccc(S(=O)(=O)NCCc2ccccc2)cc1`, the inhibition is 2.1% (inactive).

`CC(C)(C)NC(=O)C(c1ccco1)N(Cc1ccc2c(c1)OCO2)C(=O)Cn1nnc2ccccc21` (centres undefined): the inhibition was -2.7% (inactive).

`CCOc1ncccc1C(=O)OCc1cn2cc(Cl)ccc2n1`: the inhibition was 8.2% (inactive).

For `Cc1ccc2c(c1)C(O)(CC(=O)c1cccnc1)C(=O)N2` (centres undefined), the inhibition is 6% (inactive).

Turning to `O=C(NCc1ccc2c(c1)OCO2)c1cc2c(s1)CS(=O)(=O)C2`, the inhibition was 5.5% (inactive).

In the case of `CCOC(=O)CN1CC23C=CC(O2)C(C(=O)Nc2ccc(F)cc2)C3C1=O` (centres undefined), the inhibition was 2.5% (inactive).

As to `CCCc1cc(=O)n2[nH]c(SCc3ccccc3)nc2n1`, the inhibition was 5.4% (inactive).

Take `CN(C(=O)c1ccno1)c1nnc(-c2cccnc2)s1`: the inhibition was 2.6% (inactive).

With `Cc1cc(C)c(C#N)c(SCc2ccc3c(c2)OCO3)n1`, the inhibition is 7.3% (inactive).

Take `O=C1c2ccccc2C(=O)N1c1ccccc1S(=O)C(F)(F)F` (centres undefined): the inhibition was -0.9% (inactive).

As for `O=C(Nc1nc2cc3c(cc2s1)OCCO3)c1cccc(S(=O)(=O)N2CCOCC2)c1`, the inhibition was 6.2% (inactive).

`COc1ccc(CCN=C2SCC(=O)N2C)cc1OC`: the inhibition is 5.5% (inactive).

In the case of `CC1=Nn2c(nnc2-c2ccccc2)SC1`, the inhibition was 4.2% (inactive).

For the molecule `Cc1cccc(CC(=O)Nc2c3c(nn2-c2cccc(Cl)c2)CS(=O)C3)c1` (centres undefined), the inhibition is 9.5% (inactive).

`CCCCOc1ccccc1/C=c1/sc2nc(-c3oc4ccccc4c3C)nn2c1=O`: the inhibition was 2% (inactive).

As to `Cn1c(=O)c(C(=O)Nc2ncccn2)c(O)c2ccccc21`, the inhibition was -3.8% (inactive).

Consider `COC(=O)c1ccc(NC(=O)c2ccco2)cc1`, for which the inhibition was -3.7% (inactive).

For the molecule `CCC(C)n1[nH]c(=O)cc1N` (centres undefined), the inhibition was -5.4% (inactive).

For `Cc1ccc(S(=O)(=O)N2CCOCC2)cc1C(=O)NCc1ccc(F)cc1`, the inhibition is 8.8% (inactive).

Regarding `O=C(Nc1nc(-c2ccncc2)cs1)C1COc2ccccc2O1` (centres undefined), the inhibition is 103% (active).

With `CN(C(=O)COc1ccccc1)c1nnc(-c2ccncc2)s1`, the inhibition is 29.1% (active).

Consider `Cc1cc(C(=O)OCC(=O)NCc2ccco2)c(C)n1-c1ccccc1`, for which the inhibition is 0.4% (inactive).

On to `COc1ccc(OC)c2[nH]c(=O)c(CCNC(=O)C(C)(C)C)cc12`, for which the inhibition is 2.9% (inactive).

As to `CCCCCCn1c(SCC(=O)c2ccccc2)nc2c1c(=O)[nH]c(=O)n2C`, the inhibition is 7.8% (inactive).

Regarding `O=C(NCC1CCCO1)C(C(=O)c1ccccc1)n1cc(Cl)ccc1=O` (centres undefined), the inhibition was 1.8% (inactive).

On to `c1ccc(CCn2nnnc2CN2CCN(C3CCCC3)CC2)cc1`, for which the inhibition is -3.2% (inactive).

In the case of `CCOC(=O)c1sc(NC(=O)CSc2nnc(-c3ccco3)o2)c(C(=O)OCC)c1C`, the inhibition is -4.6% (inactive).
